The values below come from PubChem BioAssay (NCATS).

Where “and” joins values, the source holds several entries; their conditions need not be identical. Equal entries are not always repeated. Records with an inconclusive call do not appear. Calls of active or inactive are those of the source. The call rests on the fitted dose curve; in most records, active means well fitted curve in the direction sought with a large enough effect; inconclusive means small, poorly fitted or top-dose-only effect, or another doubt; inactive means no such curve, though single readings can be large; an effect the other way counts as inactive or inconclusive. Residues, ends and D or L forms follow the SMILES beside them. *: point of attachment. Cbz = O=C(OCc1ccccc1)*

In test [1] the target is Beta-2 adrenergic receptor (Homo sapiens) (UniProt P07550). Put plainly: qHTS validation assay of beta-arrestin-biased ligands of beta2-adrenergic receptor (AID 485366). The gist of the method: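 Agonism was measured as beta-arrestin recruitment to recombinant beta2-AR, releasing tTA to drive luciferase. Cells were exposed for 18 hr at 37 degrees C to a series up to 46 microM. %Activity from corrected luminescence gave concentration-response curves.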
Sequence of Beta-2 adrenergic receptor (Homo sapiens) (P07550 whole entry, looked up): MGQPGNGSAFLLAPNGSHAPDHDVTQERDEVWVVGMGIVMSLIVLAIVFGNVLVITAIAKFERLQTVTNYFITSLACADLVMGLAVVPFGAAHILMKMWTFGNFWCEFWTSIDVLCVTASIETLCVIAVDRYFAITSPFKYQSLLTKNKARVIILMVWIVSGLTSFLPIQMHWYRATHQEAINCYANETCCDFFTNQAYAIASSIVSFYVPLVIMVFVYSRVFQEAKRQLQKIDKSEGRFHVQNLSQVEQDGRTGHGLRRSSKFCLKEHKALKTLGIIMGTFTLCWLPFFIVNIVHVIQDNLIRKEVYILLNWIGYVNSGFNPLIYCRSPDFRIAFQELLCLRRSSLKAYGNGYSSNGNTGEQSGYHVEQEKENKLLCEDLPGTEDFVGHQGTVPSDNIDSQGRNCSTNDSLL
(In general: Quantitative high-throughput screening tests each substance at several concentrations.)

Test [2] deals with ATP-dependent 6-phosphofructokinase (Trypanosoma brucei brucei) (UniProt O15648). Briefly: qHTS Validation Assay to Find Inhibitors of T. brucei phosphofructokinase (AID 485368). Further: potency means the concentration at half of the fitted maximal effect. In short, it runs like this: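 ADP-Glo luminescence, two-step: residual ATP depleted, then ADP converted to ATP for luciferase. Enzyme 1.25 nM, F6P 0.5 mM, ATP 0.1 mM, pH 8.0 TEA buffer, 45 min RT. Curves fitted and classed by quality and efficacy.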
Sequence of ATP-dependent 6-phosphofructokinase (Trypanosoma brucei brucei) (O15648 whole entry, looked up): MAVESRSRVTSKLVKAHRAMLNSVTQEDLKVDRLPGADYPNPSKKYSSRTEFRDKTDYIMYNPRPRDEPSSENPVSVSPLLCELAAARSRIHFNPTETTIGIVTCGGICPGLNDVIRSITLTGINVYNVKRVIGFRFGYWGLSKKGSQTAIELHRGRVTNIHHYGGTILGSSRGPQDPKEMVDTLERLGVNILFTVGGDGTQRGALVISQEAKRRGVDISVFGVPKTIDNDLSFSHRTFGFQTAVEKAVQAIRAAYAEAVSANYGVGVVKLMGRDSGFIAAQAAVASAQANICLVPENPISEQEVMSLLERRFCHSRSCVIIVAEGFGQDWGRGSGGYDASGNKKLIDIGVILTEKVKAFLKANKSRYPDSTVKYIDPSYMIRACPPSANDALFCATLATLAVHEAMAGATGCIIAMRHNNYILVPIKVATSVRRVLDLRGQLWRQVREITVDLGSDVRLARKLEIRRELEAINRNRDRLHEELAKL

Test [3] is described as follows: Quantitative high throughput screen for delayed death inhibitors of the malarial parasite plastid, 96 hour incubation (AID 488745). Further: nearly all actives have a fitted effect of over 70% in size. Further: potency means the concentration at half of the fitted maximal effect. In short, it runs like this:
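Decreased firefly luciferase luminescence indicates inhibited growth of reporter-integrated P. falciparum after two generations (96 h, 37 C, 5% CO2). Infected erythrocytes at 0.1% parasitemia, 2% hematocrit, in Albumax-supplemented RPMI 1640.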

Test [4] in a line: Quantitative high throughput screen for delayed death inhibitors of the malarial parasite plastid, 48 hour incubation (AID 488752). Further: nearly all actives have a fitted effect of over 65% in size. Further: potency means the concentration at half of the fitted maximal effect. In short, it runs like this:
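One-generation (48 h) growth assay: a decrease in luciferase signal from an integrated reporter in P. falciparum-infected red cells (0.1% parasitemia, 2% hematocrit) after compound exposure at 37 C indicates parasite inhibition.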

Test [5] concerns the target Thioredoxin reductase 1, cytoplasmic (Rattus norvegicus) (UniProt O89049). Put plainly: qHTS Assay for Substrates of Mammalian Selenoprotein Thioredoxin Reductase 1 (TrxR1) (AID 488772).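 Further: series mostly up to about 57 µM; a drop in NADPH fluorescence below the no-compound background marks a TrxR1 substrate.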 In short, it runs like this:
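In this dual-purpose format, potential substrates are identified from the first fluorescence read after selenite addition, not from the 8-minute delta. Rat enzyme is preincubated with NADPH and then with compound at ~22 deg C.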

Test [6] has the same target. Put plainly: qHTS Assay for Inhibitors of Mammalian Selenoprotein Thioredoxin Reductase 1 (TrxR1) (AID 488773).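 Further: drop in NADPH fluorescence over an 8 min run after selenite addition; series mostly up to about 57 µM; nearly all actives have a fitted effect of over 40% in size.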 The conditions noted are these: Potency: inhibition. The gist of the method:
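Inhibition is scored from the loss of NADPH fluorescence between first and last reads of an 8-min kinetic run. Selenite (400 uM) was the substrate, added after 15 min compound preincubation at room temperature.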

The target in test [7] is Flap endonuclease 1 (Homo sapiens) (UniProt P39748). Briefly: qHTS Validation Assay for the Inhibitors of Human Flap endonuclease 1 (FEN1) (AID 488816). Further: potency means the concentration at half of the fitted maximal effect. The gist of the method:
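Enzyme reagent 10 nM; cpds pinned; 15 min RT preinc.; substrate 50 nM final; reads t=0 and 15 min; no-enzyme buffer wells as neg. control; normalized data, 4-parameter Hill fit.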

Test [8] deals with M-phase phosphoprotein 8 (Homo sapiens) (UniProt Q99549). Briefly: qHTS Validation Assay for Inhibitors for MPP8 Chromodomain Interactions with Methylated Histone Tails (AID 488949). Further: nearly all actives have a fitted effect of over 55% in size. Further: potency means the concentration at half of the fitted maximal effect. In short, it runs like this: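 AlphaScreen proximity signal from streptavidin donor and Ni-chelate acceptor beads (10 ug/mL each) reported binding of MPP8 to trimethyl-K9 H3(1-18) peptide, both at 50 nM. The complex formed 30 min before a 30 min compound exposure at room temperature, in PBS pH 7.4.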
Sequence of M-phase phosphoprotein 8 (Homo sapiens) (Q99549 whole entry, looked up): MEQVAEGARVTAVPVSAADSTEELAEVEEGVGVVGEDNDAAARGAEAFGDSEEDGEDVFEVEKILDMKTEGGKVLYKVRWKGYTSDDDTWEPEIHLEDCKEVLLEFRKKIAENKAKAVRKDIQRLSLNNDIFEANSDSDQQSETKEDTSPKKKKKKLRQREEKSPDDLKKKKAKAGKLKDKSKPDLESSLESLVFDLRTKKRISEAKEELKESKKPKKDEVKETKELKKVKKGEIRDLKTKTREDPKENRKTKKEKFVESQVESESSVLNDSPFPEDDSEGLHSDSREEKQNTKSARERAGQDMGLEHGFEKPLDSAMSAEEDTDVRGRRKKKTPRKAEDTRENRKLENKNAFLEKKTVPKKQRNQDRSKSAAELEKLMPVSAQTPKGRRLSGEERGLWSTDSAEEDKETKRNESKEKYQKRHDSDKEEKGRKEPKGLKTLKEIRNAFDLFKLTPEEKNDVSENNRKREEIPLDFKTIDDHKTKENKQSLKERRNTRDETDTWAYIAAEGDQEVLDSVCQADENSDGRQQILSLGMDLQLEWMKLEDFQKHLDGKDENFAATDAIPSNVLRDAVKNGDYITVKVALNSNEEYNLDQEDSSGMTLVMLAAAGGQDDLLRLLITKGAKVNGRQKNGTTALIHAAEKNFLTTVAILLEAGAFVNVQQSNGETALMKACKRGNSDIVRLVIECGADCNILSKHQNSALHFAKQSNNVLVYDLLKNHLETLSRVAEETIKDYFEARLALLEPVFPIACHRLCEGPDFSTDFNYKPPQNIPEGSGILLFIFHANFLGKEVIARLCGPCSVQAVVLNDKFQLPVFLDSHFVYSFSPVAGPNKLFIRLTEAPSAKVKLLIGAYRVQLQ

For test [9], the target named is Chromobox protein homolog 1 (Homo sapiens) (UniProt P83916). Briefly: qHTS Validation Assay for Inhibitors of HP1-beta Chromodomain Interactions with Methylated Histone Tails (AID 488953). Further: nearly all actives have a fitted effect of over 50% in size. Further: potency means the concentration at half of the fitted maximal effect. In short, it runs like this:
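AlphaScreen proximity signal from streptavidin donor and nickel chelate acceptor beads (final 10 ug/mL) after 30 min dark incubation. Compounds had 30 min at room temperature with preformed complex of 50 nM HP1-beta and 50 nM b-H3(1-18)K9me3 in PBS pH 7.4 with 0.01% Tween-20.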

The target in test [10] is Methanococcus maripaludis chaperonin (MmCpn) (UniProt Q6LX38). Put plainly: High-Throughput Screening for Modulators of Cytosolic Chaperonin Activity: MmCpn Primary Screen (AID 488978).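 Further: 50 nM MmCpn enzyme hydrolysing 30 µM ATP at 37 °C.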 The gist of the method:
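ATPase activity of 50 nM MmCpn was assayed with 30 uM ATP, 10 minutes at 37C, after a 5 min compound preincubation at room temperature. ADP production was read as HTRF emission at 590 and 665 nm.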

Sequence of Thioredoxin reductase 1, cytoplasmic (Rattus norvegicus) (O89049 whole entry, looked up): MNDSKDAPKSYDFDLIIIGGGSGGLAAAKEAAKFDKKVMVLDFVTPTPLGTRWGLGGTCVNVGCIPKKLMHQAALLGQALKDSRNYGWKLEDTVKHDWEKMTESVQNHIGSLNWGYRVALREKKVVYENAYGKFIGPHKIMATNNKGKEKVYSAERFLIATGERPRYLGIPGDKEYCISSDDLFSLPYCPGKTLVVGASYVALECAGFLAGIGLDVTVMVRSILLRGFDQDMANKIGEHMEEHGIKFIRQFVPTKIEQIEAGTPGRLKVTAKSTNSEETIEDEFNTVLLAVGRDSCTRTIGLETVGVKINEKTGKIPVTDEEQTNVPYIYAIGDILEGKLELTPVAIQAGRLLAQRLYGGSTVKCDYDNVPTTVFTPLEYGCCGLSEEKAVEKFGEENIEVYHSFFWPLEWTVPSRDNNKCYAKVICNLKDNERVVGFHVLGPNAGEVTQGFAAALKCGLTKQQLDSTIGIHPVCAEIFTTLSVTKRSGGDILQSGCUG
Sequence of Chromobox protein homolog 1 (Homo sapiens) (P83916 whole entry, looked up): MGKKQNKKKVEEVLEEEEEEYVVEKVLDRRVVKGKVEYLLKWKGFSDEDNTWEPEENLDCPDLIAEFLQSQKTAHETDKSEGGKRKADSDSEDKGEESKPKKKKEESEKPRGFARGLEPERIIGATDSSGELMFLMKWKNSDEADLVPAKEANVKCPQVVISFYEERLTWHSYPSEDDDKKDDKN
Sequence of Methanococcus maripaludis chaperonin (MmCpn) (Q6LX38 1-543): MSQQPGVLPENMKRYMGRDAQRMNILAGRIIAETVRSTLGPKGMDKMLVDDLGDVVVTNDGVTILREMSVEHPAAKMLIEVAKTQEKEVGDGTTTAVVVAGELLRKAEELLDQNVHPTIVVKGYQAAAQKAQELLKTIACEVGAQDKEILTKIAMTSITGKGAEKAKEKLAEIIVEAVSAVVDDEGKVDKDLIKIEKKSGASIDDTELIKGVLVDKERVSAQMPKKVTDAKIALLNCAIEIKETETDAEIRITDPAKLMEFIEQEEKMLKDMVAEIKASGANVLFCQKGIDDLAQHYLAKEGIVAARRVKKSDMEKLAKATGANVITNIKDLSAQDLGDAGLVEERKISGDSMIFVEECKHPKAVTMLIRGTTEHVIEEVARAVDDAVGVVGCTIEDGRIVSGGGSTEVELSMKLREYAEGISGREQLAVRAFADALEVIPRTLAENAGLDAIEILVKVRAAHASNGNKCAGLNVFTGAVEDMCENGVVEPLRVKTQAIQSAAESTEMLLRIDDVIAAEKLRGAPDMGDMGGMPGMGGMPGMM
Sequence of Flap endonuclease 1 (Homo sapiens) (P39748 whole entry, looked up): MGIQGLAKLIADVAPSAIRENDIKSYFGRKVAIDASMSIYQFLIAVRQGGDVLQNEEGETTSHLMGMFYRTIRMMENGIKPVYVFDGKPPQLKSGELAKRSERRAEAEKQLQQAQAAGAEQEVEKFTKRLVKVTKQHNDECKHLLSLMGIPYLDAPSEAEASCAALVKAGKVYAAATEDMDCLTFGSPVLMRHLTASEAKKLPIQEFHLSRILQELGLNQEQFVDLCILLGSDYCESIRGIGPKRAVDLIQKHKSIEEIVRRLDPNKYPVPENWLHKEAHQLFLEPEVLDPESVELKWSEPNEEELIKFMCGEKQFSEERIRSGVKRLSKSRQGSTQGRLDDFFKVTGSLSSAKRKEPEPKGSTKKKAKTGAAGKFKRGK

`Nn1nnc2ccccc21`: the call in test [1], in test [5] and in [10] was inactive. Moreover, the Potency result in test [2], in test [3], in test [4], in [6], in [7] and in test [8] was “inactive” in each case. Also, the Potency entry in test [9] is “inactive”.
In the case of `C#CCn1c(=O)c2c(ncn2C)n(C)c1=O`, the result in test [1], in test [5] and in test [10] was inactive. In addition, the Potency entry in test [2], in test [3], in test [4], in test [6], in [7] and in test [8] was “inactive” each time. Further, the Potency result in test [9] is “inactive”.
Turning to `CC1CCN=C(N)S1` (stereo unspecified), the compound was called inactive in test [1], in test [5] and in [10]. Further, the Potency entry in test [2], in test [3], in test [4], in [6], in test [7] and in test [8] was “inactive” each time. Further, in test [9], the Potency entry was “inactive”.
Consider `CC1=C(C(=O)O)N2C(=O)[C@@H](NC(=O)C(N)C3=CCC=CC3)[C@H]2SC1` (stereo partly specified), for which the compound was classed as inactive in [1], in [5] and in test [10]. The Potency result in test [2], in test [3], in test [4], in [6], in test [8] and in test [9] was “inactive” each time.
With `CCCN(CCc1ccccc1)C1CCc2c(O)cccc2C1` (stereo unspecified), the compound was classed as inactive in test [1], in [5] and in test [10]. Further, the Potency entry in test [2], in test [6], in test [8] and in test [9] was “inactive” each time. Further, the Potency in test [3] and in [4] was 3290 nM (active) each time.
Turning to `Cn1c(=O)c2c(nc(/C=C/c3cccc(Cl)c3)n2C)n(C)c1=O`, the compound was called inactive in [1], in test [5] and in test [10]. Also, the Potency entry in test [2], in test [3], in [4], in test [6], in test [8] and in test [9] was “inactive” each time.
`CCCCCCN(CCCCCC)C(=O)Cc1c(-c2ccc(F)cc2)[nH]c2ccccc12`: the compound was called inactive in test [1] and in [5]. For the same compound, the Potency entry in test [2], in [6], in test [8] and in test [9] was “inactive” in each case. Also, the Potency in test [3] is 3700 nM (active); in test [4] it was 5220 nM (active).
As for `CC(N)(Cc1ccc(O)cc1)C(=O)O` (stereo unspecified), the call in test [1], in test [5] and in test [10] was inactive. Further, the Potency entry in test [2], in [3], in [4], in test [7], in test [8] and in [9] was “inactive” in each case.
With `CNCCNS(=O)(=O)c1cccc2cnccc12`, the compound was classed as inactive in [1], in [5] and in [10]. Also, the Potency entry in [2], in test [3], in test [4], in test [6], in [7] and in test [8] was “inactive” in each case. Moreover, in test [9], the Potency result is “inactive”.
With `O=c1onc2n1-c1cc(Br)ccc1OC2`, the call in test [1], in [5] and in test [10] was inactive. In addition, the Potency result in test [2], in [3], in [4], in test [6], in test [7] and in test [8] was “inactive” each time.
`NCCCCN=C(N)N`: the outcome in test [1] and in [5] was inactive. Also, the Potency result in [2], in test [3], in test [4], in [6], in [8] and in test [9] was “inactive” each time.
For the compound `CC(C)[C@H](NC(=O)OCc1ccccc1)C(=O)N[C@H](C=O)Cc1ccccc1` (Cbz-Val-Phe-aldehyde), the call in test [1], in [5] and in test [10] was inactive. Also, the Potency result in [2], in test [6], in test [7], in test [8] and in test [9] was “inactive” each time. Moreover, the values for the Potency in test [3] and in test [4] were 2330 nM (active) and 2940 nM (active), respectively.
For the compound `CC[N+](CC)(CC)CC(=O)Nc1c(C)cccc1C`, the compound was classed as inactive in test [1], in test [5] and in test [10]. Also, the Potency entry in test [2], in [3], in [4], in test [7], in test [8] and in [9] was “inactive” throughout.
`CCCn1c(=O)c2[nH]c(-c3ccc(S(=O)(=O)O)cc3)nc2n(CCC)c1=O`: the compound was called inactive in test [1], in test [5] and in test [10]. Moreover, the Potency result in [2], in test [3], in [4], in test [6], in test [7] and in [8] was “inactive” in each case. Also, the Potency result in test [9] was “inactive”.
Consider `C=C(C)C1CC=C(C(=O)O)CC1` (stereo unspecified), for which the outcome in [1], in [5] and in test [10] was inactive. Further, the Potency result in [2], in test [3], in [4], in test [6], in test [8] and in [9] was “inactive” each time.
`COc1ccc(CCN(C)CCc2ccc(OC)c(OC)c2)cc1OC`: the outcome in [1], in [5] and in [10] was inactive. In addition, the Potency entry in [2], in test [3], in test [4], in [6], in test [8] and in test [9] was “inactive” throughout.
`CN[C@H](CC(=O)O)C(=O)O`: the result in test [1], in test [5] and in test [10] was inactive. Moreover, the Potency result in [2], in test [3], in [4], in test [6], in [7] and in [8] was “inactive” each time. The Potency result in [9] is “inactive”.
Take `CC(C)C[C@H](NC(=O)[C@H](O)[C@H](N)Cc1ccccc1)C(=O)O`: the outcome in test [1], in [5] and in test [10] was inactive. For the same compound, the Potency entry in [2], in [3], in [4], in [6], in test [7] and in [8] was “inactive” in each case. Also, in test [9], the Potency result was “inactive”.
With `N=S(=O)(O)Cc1noc2ccccc12`, the compound was classed as inactive in test [1] and in test [5]. The Potency entry in [2], in test [3], in test [4], in test [6], in [7] and in [8] was “inactive” each time. For the same compound, the Potency result in test [9] is “inactive”.
As to `CC(N)(C(=O)O)c1ccc(C(=O)O)cc1` (stereo unspecified), the call in [1], in test [5] and in test [10] was inactive. The Potency result in test [2], in [3], in [4], in test [6], in test [7] and in [8] was “inactive” throughout. The Potency entry in test [9] is “inactive”.
`NC1(C(=O)O)CCCCC1`: the result in test [1], in test [5] and in [10] was inactive. The Potency result in test [2], in test [3], in test [4], in [6], in [7] and in test [8] was “inactive” in each case.
As to `O=C(O)C1=CC(=C(c2ccc(O)c(C(=O)O)c2)c2ccc(O)c(C(=O)O)c2)C=CC1=O`, the result in test [1], in [5] and in test [10] was inactive. For the same compound, the Potency was 60.1 nM (active) in [2]; 134 nM (active) in test [7]; 178 nM (active) and 238 nM (active) in [8]; 199 nM (active) in test [9]. Also, the Potency result in test [3], in test [4] and in [6] was “inactive” each time.
For the compound `O=C1OC(=O)C2C3CCC(O3)C12` (stereo unspecified), the outcome in [1], in [5] and in test [10] was inactive. Also, the Potency result in test [2], in test [3], in test [4], in test [6], in test [7] and in test [8] was “inactive” each time. Moreover, the Potency entry in test [9] is “inactive”.
